Screening results (PubChem)
NS1 inh: inhibitors of influenza NS1 protein function | 0.4% of 270,000 active | Potency, µM (highest dose often 46.1 µM), without a hit: at the highest dose activity, positive = more growth; further: potency means the concentration at half of the fitted maximal effect; actives are rising curves; nearly all actives have a fitted effect of over 50% in size
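In this qHTS, NS1 from influenza A is expressed in budding yeast, where it slows growth. Cells are switched from glucose to 2% galactose medium (pH 6.0, -URA), treated with compound, and growth recovery is read at OD600.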
CHX counter: counter-screen for Shiga toxin inhibitors: cycloheximide protein synthesis inhibition; cell reporter, cycloheximide protein synthesis inhibition counterscreen; max response, %; 12% of 300,000 active; AID 2314; in the data active means max response mostly above about 13%, no sharp cut-off; inactive means mostly below about 14%; further: read at 38.3 µM for the half of the compounds with a filed dose; 0% is about no effect
Shiga inhibitor: blocks Shiga toxin action in Vero cells; Vero cells, Shiga toxin protein synthesis inhibition reporter; inhibition, % at 38.7 µM; 9.2% of 290,000 active; in the data active means inhibition mostly above about 28%, no sharp cut-off; inactive means mostly below about 43%; further: 0% is about no effect
SARS PLpro yeast: inhibitors of SARS-CoV papain-like protease in yeast. S. cerevisiae expressing SARS-CoV PLpro, growth rescue. Potency, µM (series often up to 32.9 µM), inactives show at the highest dose activity, positive = growth rescue, hits mostly activators. 0.19% of 330,000 active; further: potency means the concentration at half of the fitted maximal effect; 0% is about no effect; nearly all actives have a fitted effect of over 55% in size
Flu NS1 inh: influenza NS1 function inhibition validation. activity change, negative = inhibition, % at 32.9 µM. influenza NS1 function cell assay, 15-point titration. 1,400 tested, under 10 active. shares compounds with NS1 inh; further: 0% is about no effect
PR8 titer: influenza NS1 inhibitors: inhibition of influenza A/PR/8/34 replication. shares compounds with NS1 inh. MDCK infected influenza A/PR/8/34, virus titer TCID50; active compounds read low. virus titer (log TCID50), log10 TCID50 at 5 µM. 30% of 95 active. AID 504647; call rule not given here
Numbers without * were called inactive; i = inactive; ? = inconclusive; · = no result given; ! = not confirmed by another sample. Sampled rows, rich in hits. Any-hit rate of the full collection: about 12%. Unless noted, the call rests on the fitted dose curve.

SMILES | NS1 inh | CHX counter | Shiga inhibitor | SARS PLpro yeast | Flu NS1 inh | others
CN(C)S(=O)(=O)c1ccc2oc(SCC(=O)NCC(F)(F)F)nc2c1 | 10µM* | 3 | -11 | ? | 3
CCSc1nnc(NS(=O)(=O)c2ccc(OC)cc2)s1 | · | 2 | -3 | 0% | ·
COc1ccc(NC(=S)NCCC(c2ccccc2)c2ccccc2)c(OC)c1 | 11µM* | -1 | 3 | -2% | ?
COc1ccccc1C(=O)OCC(=O)Nc1cccc(S(=O)(=O)N2CCCC2)c1 | · | · | · | -2% | ·
CC(C)CCSc1nc2c(c(=O)[nH]c(=O)n2C)n1CCCc1ccccc1 | ? | 5 | 22 | -3% | -29
CC1CCc2c(sc(NC(=S)NC(=O)c3ccccc3)c2C#N)C1 (centres undefined) | 7.9µM* | 21* | 65* | 2% | 6
O/N=C(\c1ccccc1)c1nccc2ccccc12 | 5% | 8 | 12 | 3% | ·
CCCCN(CC)c1nc(-c2ccncc2)nc2ccccc12 | -15% | -1 | -16 | -48% | ·
Cc1ccc(/C=N\NC(=O)c2ccc(Cn3cc(Br)c([N+](=O)[O-])n3)o2)o1 | 6% | -3 | -9 | 0% | ·
CN1C(=O)C(c2nnc(Nc3cccc4ccccc34)s2)C2CC1(C)Oc1ccccc12 (centres undefined) | 11µM* | -2 | -3 | 11% | -21
O=C(NCC(c1ccco1)N1CCCC1)c1cn(-c2ccccc2)nc1-c1ccc(F)cc1 (centres undefined) | · | · | · | 3% | ·
O=S(=O)(Nc1ccc(O)c(Sc2nc3ccccc3s2)c1)c1cccc2ccccc12 | 20µM* | 11 | -1 | ? | -10
CCN(CC)C(=O)CC(c1ccc(F)cc1)c1ccc(OC(C)C)cc1 (centres undefined) | -11% | 3 | -3 | 22% | ·
COc1c2c(nc3occc13)C(CC=C(C)C)(OC)C(=O)C=C2 (centres undefined) | 0% | -1 | -7 | 0% | ·
C=CCc1ccc(OCCCOc2ccc(C)cc2OC)c(OC)c1 | -5% | 20 | 12 | 4% | ·
Cc1cc(-c2nnc3n2N=C(c2ccc(-c4ccccc4)cc2)CS3)n[nH]1 | 3.2µM* | 6 | 5 | -15% | ?
CC(=O)OCC(NC(=O)C(CCCCNC(=O)OCc1ccccc1)NC(=O)OC(C)(C)C)C1OC(n2cc(C)c(=O)[nH]c2=O)C(OC(C)=O)C1OC(C)=O (centres undefined) | · | -2 | -7 | · | ·
Cc1ccc(-n2c(Cn3c(C)nc4ccccc43)n[nH]c2=S)cc1 | ? | -3 | -7 | -21% | 22
CCOC(=O)C1CCN(CC(=O)N2CCc3ccccc32)CC1 | 7% | -1 | 16 | 1% | ·
CN[C@@H](CCCN=C(N)N)C(=O)N[C@@H](CCCCN)C(=O)N1CCC[C@H]1C(=O)N[C@@H](Cc1c[nH]c2ccccc12)C(=O)N[C@H](C(=O)N[C@H](CC(C)C)C(=O)O)C(C)(C)C | · | -5 | -5 | · | ·
CC1(C)O[C@H]2[C@@H](c3[nH]nc4c(=O)[nH]c(=O)[nH]c34)OC[C@H]2O1 | -6% | · | · | · | ·
O=C(Nc1ccc(O)cc1)C1CC=CCC1 (centres undefined) | 13µM* | 2 | 24 | 3% | 9
CCN(CC)C(=O)CSc1nnc(-c2ccccc2)n1N | 6.3µM* | 21 | -7 | 6% | 10
Cc1ccc(-c2ccc(CCC(=O)O)n2CC(=O)O)cc1 | 11µM* | -3 | -13 | 6% | 11
CN(CC(=O)NCCc1ccc(F)cc1)Cc1cccc(Cl)c1 | -2% | 8 | 4 | 6% | ·
SMILES | NS1 inh | CHX counter | Shiga inhibitor | SARS PLpro yeast | Flu NS1 inh | others
CC(C)CCNC(=O)NC(=O)CSc1nnc2ccccn12 | 4.5µM* | 5 | 16 | 11% | 2
CCCCn1c(=N)n(CC(=O)O)c2ccccc21 | 3% | -4 | 9 | 1% | ·
Cc1ccc(-n2c(O)c(/C=N/Nc3ccc(S(=O)(=O)N4CCOCC4)cc3[N+](=O)[O-])c3ccccc3c2=O)c(C)c1 | 2.5µM* | -2 | 20 | -9% | 34
COc1cccc(NC(=O)CN(C)S(=O)(=O)c2ccc3[nH]c(=O)oc3c2)c1 | 10% | 1 | 6 | 2% | ·
O=C(c1ccccc1F)n1c2c(c3ccccc31)CCCC2 | -4% | 1 | -2 | -4% | ·
O=C(N/N=C/c1cccc([N+](=O)[O-])c1)c1cc(-c2ccccc2)nc2ccccc12 | 4% | 1 | -9 | -5% | ·
Cc1ccc(S(=O)(=O)N2CCOCC2)cc1C(=O)OCC(=O)NCCc1ccccc1 | · | · | · | 3% | ·
Cn1cnnc1SCC(=O)Nc1ccccc1Sc1ccccc1 | 0.89µM* | -1 | -29 | 11% | -1
COc1ccc(-c2nnc(SC(C(=O)c3c[nH]c4ccccc34)c3ccccc3)n2N)cc1OC (centres undefined) | 20µM* | 8 | 7 | 11% | ?
Cc1c(C(=O)N/N=C/c2ccccn2)nnn1-c1nonc1N | 1% | 9 | -20 | 1% | ·
CCOC(=O)C1CCN(C(=O)CSc2ccccc2)CC1 | 11µM* | 18 | 57 | 1% | 17
Cc1ccc(S(=O)(=O)n2nc(C)cc2N)cc1 | 22µM* | -2 | 2 | 1% | 3
COc1ccccc1-n1cc(-c2ccccc2)[nH]c1=S | -7% | 5 | -4 | 1% | ·
CC1CCC(C(C)C)C(OC(=O)CSc2nc(N)cc(=O)[nH]2)C1 (centres undefined) | 8.9µM* | 8 | -14 | -4% | 3
O=C(C1=NN(c2ccccc2)C2C(=O)N(c3ccccc3Cl)C(=O)C12)c1ccccc1 (centres undefined) | 5.6µM* | -3 | 2 | -9% | -29 | PR8 titer=8
COc1ccc(NS(=O)(=O)c2ccc(OCC(=O)N3CCCC3)cc2)cc1 | ? | -1 | 6 | 1% | 4
CCO[C@@H]1OC(C(=O)Nc2ccccc2)=C[C@H](c2ccccc2)[C@H]1CCCO | -2% | -4 | -10 | 0% | ·
COCCn1c(C)cc(/C=C2/NC(=O)N(c3ccc(Cl)cc3)C2=O)c1C | ? | 55* | 16 | 19% | 8
COC(=O)c1ccccc1NC(=S)N(Cc1ccc2c(c1)OCO2)Cc1cc2cc(C)ccc2[nH]c1=O | 11µM* | -1 | -4 | 6% | ?
C#CCOCCOCCOCCNc1nc(N2CCN(C(=O)[C@H](CC(N)=O)n3cc(C(N)[C@@H](C)CC)nn3)CC2)nc(N2CCN(C(=O)[C@H](CCC(=O)O)n3cc([C@@H](N)CCCCN)nn3)CC2)n1 (some centres undefined) | · | · | · | -7% | ·
COc1cc2nc(N3CCN(C(=O)C4COc5ccccc5O4)CC3)nc(N)c2cc1OC (centres undefined) | 35µM*! | -3 | -13 | -4% | -33
COc1ccc2c(=O)cc(CO)oc2c1 | · | · | · | 2% | ·
COc1ccc([C@]23Cc4cc(OC)c(OC)cc4C(O2)C2=C(CC(C)(C)CC2=O)O3)cc1 | 22% | 2 | i | ? | ·
COCC(=O)N1CCCC(C(=O)c2ccc(Oc3ccccc3)cc2)C1 (centres undefined) | -51% | 5 | 27 | -6% | ·
CCOc1ccc(OCC)c(NS(=O)(=O)c2cccc3nsnc23)c1 | ? | 5 | -20 | -1% | 3
